Reference: PubChem BioAssay AID488969 (Vanderbilt High Throughput Screening Facility, 2010)
The full ranking holds about 110,000 compounds; the median of “z-score” is about -0.1, and the highest 2% start at about 2. The sample as a whole holds a higher share of the highest values than the screen did. Active and inactive are the calls of the source.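 Rule for the calls: active = z-score in the third read window above 3 or below -3; inactive = the rest.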

molecular target: Metabotropic glutamate receptor 8 (Rattus norvegicus) (UniProt P70579); test: rat mGluR8 modulators via GIRK flux, primary screen, cell-based, thallium flux, HTS (AID 488969); conditions: HEK293 rat mGluR8, GIRK (G protein-gated inwardly rectifying potassium channel) thallium flux, FluoZin2; at 10 µM; stronger effect = higher value; submaximal glutamate (EC20) added with thallium
Sequence (P70579 whole entry, looked up): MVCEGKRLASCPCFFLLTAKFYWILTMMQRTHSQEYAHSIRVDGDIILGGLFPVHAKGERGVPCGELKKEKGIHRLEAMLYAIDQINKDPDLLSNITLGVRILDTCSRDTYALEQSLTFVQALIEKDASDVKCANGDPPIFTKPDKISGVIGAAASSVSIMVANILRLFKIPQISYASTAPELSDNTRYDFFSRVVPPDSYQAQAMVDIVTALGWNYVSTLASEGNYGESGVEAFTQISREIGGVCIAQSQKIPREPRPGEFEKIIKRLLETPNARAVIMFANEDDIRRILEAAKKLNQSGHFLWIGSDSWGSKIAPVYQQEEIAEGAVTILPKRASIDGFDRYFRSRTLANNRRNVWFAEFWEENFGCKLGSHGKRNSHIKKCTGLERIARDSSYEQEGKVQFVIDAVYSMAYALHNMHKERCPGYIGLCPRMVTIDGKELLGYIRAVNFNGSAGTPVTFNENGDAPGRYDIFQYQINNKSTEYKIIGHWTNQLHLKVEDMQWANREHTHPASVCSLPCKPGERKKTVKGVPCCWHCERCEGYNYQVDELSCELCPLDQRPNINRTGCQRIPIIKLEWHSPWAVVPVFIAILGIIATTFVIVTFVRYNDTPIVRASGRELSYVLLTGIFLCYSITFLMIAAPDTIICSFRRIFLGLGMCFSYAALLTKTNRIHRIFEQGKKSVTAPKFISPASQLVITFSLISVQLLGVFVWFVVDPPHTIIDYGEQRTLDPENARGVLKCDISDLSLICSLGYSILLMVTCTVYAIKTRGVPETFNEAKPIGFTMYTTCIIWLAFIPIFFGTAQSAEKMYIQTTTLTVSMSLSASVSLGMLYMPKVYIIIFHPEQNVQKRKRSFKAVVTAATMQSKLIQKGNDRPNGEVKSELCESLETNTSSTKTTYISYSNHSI

Compound	z-score
COCCC(=O)NC12CC3CC(CC(C3)C1)C2	-0.301
CN1CCN(CCNC(=O)Nc2ccccc2C(F)(F)F)CC1	-0.464
CCCn1c(SC(C(=O)Nc2cc(C)ccc2OC)c2ccccc2)nc2ccccc2c1=O (stereo unspecified)	3.61 (active)
O=C(NC(=S)Nc1ccccc1N1CCOCC1)c1ccc([N+](=O)[O-])cc1	0.377
CC1CN(C(=O)C2CCCCC2)C(C)CN1C(=O)C1CCCCC1 (stereo unspecified)	11.1 (active)
C=CCSc1nnc(Cc2cc(=O)[nH]c(=O)[nH]2)n1-c1cc(C)ccc1C	-0.111
N=C1/C(=C/c2cccs2)C(=O)N=C2SN=C(SCc3ccccc3)N12	9.53 (active)
CC(=O)c1c(C)[nH]c(C(=O)CSc2ncnc3sc(-c4ccccc4)cc23)c1C	5.38 (active)
Cc1ccc(Nc2nc(N)c([N+](=O)[O-])c(N3CCOCC3)n2)cc1C	-0.153
Cc1ccc(NC(=O)CCn2cccc2)cc1Cl	-0.079
CC(C)C(=O)NC(=S)Nc1ccccc1C(F)(F)F	0.0217
CCn1c(COc2ccccc2)nnc1SCc1ccc(C#N)cc1	-0.725
CC(=O)O/N=C(/c1nonc1N)N1CCN(c2ccc([N+](=O)[O-])cc2Cl)CC1	-0.222
CCCCCC(=O)Nc1c(-c2ccc(OC)cc2)c(=O)c2ccccc2n1C	0.109
O=C(CC(O)(C(F)(F)F)C(F)(F)F)Nc1ccc(Cl)c(Cl)c1	6.91 (active)
O=C(NCc1ccc(F)cc1)c1cnc2n(c1=O)CCS2	2.18
N#Cc1ccc(C(=O)Nc2nnc(-c3ccccn3)o2)cc1	-0.232
CCOC(=O)/C(C#N)=C/C1=C(N2CCCC2)CC(C)(CC)OC1 (stereo unspecified)	-0.501
O=C(NNC(=S)Nc1ccc(F)cc1)c1ccccc1OC(F)F	-0.00644
O=C(Nc1cccc2ccccc12)N1CCN(c2ccccc2)CC1	-0.177
CC(C)c1nnc(SCC(=O)NCc2ccc3c(c2)OCO3)n1C	-0.49
Cc1ccccc1-n1nc(CSc2nc3ccccc3[nH]2)c(-c2ccccc2)c1N	-0.755
CCCCOP(=O)(OCCCC)C(O)c1ccc(Br)cc1 (stereo unspecified)	-0.269
O=[N+]([O-])c1ccc(COc2cccc(CNc3ccc(Br)cc3)c2)cc1	0.133

Compound	z-score
CCOC(=O)C1[C@H]2C(=O)N(CCCOC)C[C@]23C=C[C@H]1O3 (stereo partly specified)	-0.0146
CCn1c(SCC(=O)NC(=O)NCc2ccco2)nc2sc(C)c(C)c2c1=O	3.05 (active)
CC(C)c1ccc2c(c1)C(=O)NC(C)(C)C2	-0.156
O=C(O)CN=C(NS(=O)(=O)c1ccc(Cl)cc1)c1ccccc1	0.274
CN(Cc1ccc(-n2cccn2)cc1)C(=O)c1cnn2c1NC(c1ccco1)CC2C(F)(F)F (stereo unspecified)	-0.35
CCC(c1nnnn1C(C)(C)C)N1CCN(C2CCCC2)CC1 (stereo unspecified)	0.224
CCCCN1C2=NCCCN2c2ccccc21	-0.957
C/C(=N\NC(=S)Nc1ccc(F)cc1)C1CC1	-0.155
O=C(NC(=S)Nc1ccc(Cl)cn1)c1cccs1	10.3 (active)
N=C(N)SCc1nc2ccccn2c1Br	0.308
S=c1[nH]cc(-c2ccccc2)n1-c1ccccc1Cl	0.447
CN1CCN(CC(=O)N2c3ccccc3C(C)(c3ccccc3)CC2(C)C)CC1 (stereo unspecified)	3.59 (active)
O=C(NCc1ccncc1)/C(=N/O)c1ccccc1	1.14
COc1ccc(N(CC(=O)NCc2ccco2)S(C)(=O)=O)cc1Cl	-0.0738
CC(C)N(CCNC(=O)C1CCN(S(=O)(=O)N2CCOCC2)CC1)Cc1ccccc1	0.267
O=C(COC(=O)c1sc2ccccc2c1Cl)NC1CCCCC1	-0.479
CCC1(C)Cc2c(sc3[nH]c(=S)n(Cc4ccccc4)c(=O)c23)CO1 (stereo unspecified)	8.14 (active)
Cc1cccc(NS(=O)(=O)c2cc(C(=O)N3CCc4ccccc4C3)ccc2Cl)c1C	-0.467
Cc1ccc(N2C(=O)C(Cl)=C(N3CCOCC3)C2=O)cc1Cl	-0.0801
COc1cccc2c1OC[C@@H](CO)[C@H]2N(C)C(=O)Nc1ccccc1	6.33 (active)
S=c1sc(SCCOc2ccccc2)nn1-c1ccccc1	-0.317
CCOc1ccc2nc(NC(=O)C3CCCN(S(=O)(=O)c4cccs4)C3)sc2c1 (stereo unspecified)	0.284
Cc1ccc(S(=O)(=O)Cc2nc3ccccc3c(=O)[nH]2)cc1	-0.19
Cc1cc(OCC(=O)O)c2ccccc2n1	-0.146

Compound	z-score
S=C(Nc1ccc(Cl)cc1)c1nc2ccccc2s1	0.236
Cc1cccnc1NC(=O)C1CCCN(S(=O)(=O)c2ccc3c(c2)oc(=O)n3C)C1 (stereo unspecified)	0.166
Cc1cc(N2CCC(C)CC2)n2nc(C)c(-c3ccccc3)c2n1	-0.28
OCCCc1nc2n(n1)C(c1ccccc1Cl)C=C(c1cccs1)N2 (stereo unspecified)	-1.48
Cc1c(NC(=O)c2cnn3c(C(F)(F)F)cc(-c4ccco4)nc23)c(=O)n(-c2ccccc2)n1C	0.95
Cc1cc(S(=O)(=O)N2CCN(c3ccc(F)cc3)CC2)c(C)s1	-0.128
CCC1(C)C(Nc2c(C)cccc2C)=NC(=S)N1c1ccc(NC(C)=O)cc1 (stereo unspecified)	-0.38
CC(C)OP(=O)(OC(C)C)C1(O)C(=O)Nc2ccccc21 (stereo unspecified)	-0.0437
CCCCn1c(SCC(=O)Nc2ccc(OC)cc2)nc2ccc(N3CCOCC3)cc2c1=O	4.35 (active)
CCn1c(SCC(=O)Nc2nnc(C)s2)nnc1-c1ccco1	-0.0211
O=C(NNC(=O)c1ccc2c(c1)OCO2)NC12CC3CC(CC(C3)C1)C2	-0.287
O=C1c2ccccc2C(Nc2ccc(S(=O)(=O)N3CCOCC3)cc2)N1c1ccccn1 (stereo unspecified)	-0.244
COC(=O)CCSc1cc(NCCOC(C)=O)c([N+](=O)[O-])c2nonc12	-0.0935
CCOC(=O)c1ccc(-n2c(C)ccc2C)cc1	-0.201
O=C(CSc1nc(CCC2CCCC2)nc2ccccc12)NCc1ccc2c(c1)OCO2	8.15 (active)
Cc1ccc2c(Cl)cc(Cl)c(OCC(=O)NCc3ccco3)c2n1	3.48 (active)
CC(C)(C)NCC(O)COc1c(F)cc(Br)cc1F (stereo unspecified)	0.622
Cc1cc(C)c(NC(=O)C2CCCN2C(=O)NC2CCCCC2)c(C)c1 (stereo unspecified)	1.35
O=C(CS(=O)CC(=O)N(c1ccccc1)C(C(=O)NC1CCCCC1)c1ccco1)Nc1ccc(F)cc1 (stereo unspecified)	-0.245
Cn1c(O)c(C=NCC2CCNCC2)c(=O)n(C)c1=O	0.695
CCOc1ccc(CCNC(=O)CN2CCN(Cc3ccccc3F)C2=O)cc1OCC	0.219
O=C(COCC(=O)N/N=C/c1ccccc1F)N/N=C/c1ccccc1F	-0.201
COC(=O)c1ccccc1NC(=S)NC(NC(=O)c1ccccc1[N+](=O)[O-])C(Cl)(Cl)Cl (stereo unspecified)	2.67
